Source: PubChem BioAssay (NCATS)
Records with an inconclusive call do not appear. Calls of active or inactive are those of the source. Calls follow the shape of the dose curve; as a rule, active = well fitted curve in the direction sought with a large enough effect; inconclusive = small, poorly fitted or top-dose-only effect, or another doubt; inactive = no such curve, though single readings can be large; an effect the other way counts as inactive or inconclusive.

Key:
NIH3T3 = test: qHTS assay to identify novel small-molecules to repurpose for Merkel cell carcinoma treatment (AID 1296009); settings: MCC and control cell lines, CellTiter-Glo viability, 72 h; at 44.8 µM (top of the series) unless noted; also: nearly all actives have a fitted effect of over 60% in size
In short: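 After compound transfer in DMSO, plates were kept 72 hr at 37 degree celsius. Luminescent ATP signal from CellTiter-Glo served as viability measure, normalized against DMSO and no-cell controls.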

C33A = test: Primary qHTS to identify gynecologic anti-cancer compounds using libraries of approved drugs and bioactive compounds (AID 1345084); settings: Gynecologic cancer cell panel viability, ATPlite luminescence, 48 h; series mostly up to 57.5 µM; also: nearly all actives have a fitted effect of over 55% in size; also: potency is read from the fitted curve at half-maximal effect; as to activity change, negative = cytotoxicity: % is scaled to controls: 0 for no effect and ±100 for the full control effect
In short: (§1)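 48 h compound exposure at 37 C, 5% CO2; five-point qHTS. ATPlite luminescence readout of cell ATP.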

CAOV3 = test: as above; settings: Gynecologic cancer cell panel viability, ATPlite luminescence, 48 h; series mostly up to 57.5 µM
In short: as §1

CASKI = test: as above; settings: Gynecologic cancer cell panel viability, ATPlite luminescence, 48 h; series mostly up to 57.5 µM
In short: as §1

Es-2 = test: as above; settings: Gynecologic cancer cell panel viability, ATPlite luminescence, 48 h; series mostly up to 57.5 µM
In short: as §1

HeLa = test: as above; settings: Gynecologic cancer cell panel viability, ATPlite luminescence, 48 h; series mostly up to 57.5 µM
In short: as §1

COc1cc(C)[nH]c(=O)c1CNC(=O)c1c(C)n([C@H](C)C2CCOCC2)c2ccccc12
inactive: outcome (NIH3T3) | Potency (C33A) | Potency (CAOV3) | Potency (CASKI) | Potency (Es-2) | Potency (HeLa)

C[C@H]1C(=O)O[C@H]2[C@H](O)[C@]34C5OC(=O)[C@]3(O[C@@H]3OC(=O)[C@H](O)C34[C@H](C(C)(C)C)[C@H]5O)C12O (some centres undefined)
inactive: outcome (NIH3T3) inactive [at 17.4 µM] | Potency (C33A) | Potency (CAOV3) | Potency (CASKI) | Potency (Es-2) | Potency (HeLa)

CCN1C[C@]2(COC)[C@H](O)C[C@H](OC)[C@]34[C@@H]5C[C@]6(O)[C@H](OC(=O)c7ccccc7)[C@@H]5[C@@](O)([C@H]([C@H](OC)[C@H]23)[C@@H]14)[C@@H](O)[C@@H]6OC
inactive: outcome (NIH3T3) | Potency (C33A) | Potency (CAOV3) | Potency (CASKI) | Potency (Es-2) | Potency (HeLa)

C=C(CO)C(=O)O[C@H]1C/C(C)=C/CC/C(CO)=C/[C@H]2OC(=O)C(=C)[C@H]12
inactive: outcome (NIH3T3) | Potency (C33A) | Potency (CAOV3) | Potency (CASKI) | Potency (Es-2) | Potency (HeLa)

CN(C(=O)Cc1ccccc1)C(CN1CCCC1)c1ccccc1 (centres undefined)
inactive: outcome (NIH3T3) | Potency (C33A) | Potency (CAOV3) | Potency (CASKI) | Potency (Es-2) | Potency (HeLa)

CCN1CC2(COC)C3[C@@H](OC)C4C1C3(C1C[C@]3(O)[C@H](OC(=O)c5ccccc5)C1[C@]4(OC(C)=O)[C@@H](O)[C@@H]3OC)[C@H](OC)C[C@H]2O (some centres undefined)
inactive: outcome (NIH3T3) | Potency (C33A) | Potency (CAOV3) | Potency (CASKI) | Potency (Es-2) | Potency (HeLa)

COCC1OC(=O)c2coc3c2C1(C)C1=C(C3=O)C2CCC(=O)C2(C)CC1O (centres undefined)
inactive: outcome (NIH3T3) | Potency (C33A) | Potency (CAOV3) | Potency (CASKI) | Potency (Es-2) | Potency (HeLa)

C[C@@]1(C(=O)O)CC[C@]2(C)CC[C@]3(C)C4=CC(=O)c5cc(O)c(O)cc5[C@]4(C)CC[C@@]3(C)[C@@H]2C1
inactive: outcome (NIH3T3) inactive [at 17.4 µM] | Potency (C33A) | Potency (CAOV3) | Potency (CASKI) | Potency (Es-2) | Potency (HeLa)

COC1CC(OC2CCC3(C)C(=CCC4C3CCC3(C)C(C(C)OC5OC(COC6OC(CO)C(O)C(O)C6O)C(O)C(O)C5O)CCC43O)C2)OC(C)C1OC1OC(C)C(O)C(OC)C1O (centres undefined)
inactive: outcome (NIH3T3) inactive [at 9.27 µM] | activity change, negative = cytotoxicity (C33A) 6.28% [at 11.6 µM] | activity change, negative = cytotoxicity (CAOV3) 3.88% [at 11.6 µM] | activity change, negative = cytotoxicity (CASKI) 4.6% [at 11.6 µM] | activity change, negative = cytotoxicity (Es-2) -3.02% [at 11.6 µM] | activity change, negative = cytotoxicity (HeLa) -1.19% [at 11.6 µM]

Clc1ccc(N2C[C@H]3CC[C@@H](C2)N3)nn1
inactive: outcome (NIH3T3) | Potency (C33A) | Potency (CAOV3) | Potency (CASKI) | Potency (Es-2) | Potency (HeLa)

COc1cc(CCNCc2ccccc2O)c(OC)cc1C#N
inactive: Potency (C33A) | Potency (CAOV3) | Potency (CASKI) | Potency (Es-2) | Potency (HeLa)

CN1C(=O)c2ccccc2NC(=O)[C@]12O[C@@H]2c1ccccc1
inactive: Potency (C33A) | Potency (CAOV3) | Potency (CASKI) | Potency (Es-2) | Potency (HeLa)

COC1C(O)C(OC2CCC3(C=O)C(CCC4C3CCC3(C)C(C5=CC(=O)OC5)CCC43O)C2)OC(C)C1OC1OC(CO)C(O)C(O)C1O (centres undefined)
inactive: outcome (NIH3T3) inactive [at 17.4 µM]
active: Potency (C33A) 501 nM | Potency (CAOV3) 2000 nM | Potency (Es-2) 891 nM | Potency (HeLa) 1260 nM

Cc1cc(C(=O)CN2CCCC2)c(C)n1-c1ccc(F)cc1
inactive: Potency (C33A) | Potency (CAOV3) | Potency (CASKI) | Potency (Es-2) | Potency (HeLa)

C=CC(C)(O)CC/C=C(\C)C(=O)O[C@H]1[C@H](O)[C@@H](CO)O[C@@H](OC(=O)[C@]23CCC(C)(C)CC2C2=CCC4[C@@]5(C)CC[C@H](O[C@@H]6O[C@H](CO[C@@H]7OC[C@H](O)[C@H](O)[C@H]7O[C@@H]7OC[C@@H](O)[C@H](O)[C@H]7O)[C@@H](O)[C@H](O)[C@H]6O)C(C)(C)C5CC[C@@]4(C)[C@]2(C)CC3)[C@@H]1OC1OC(C)C(O[C@@H]2OC[C@@H](O)[C@H](O[C@@H]3OC[C@@H](O)[C@H](O)[C@H]3O)[C@H]2O)C(O)C1O (some centres undefined)
inactive: outcome (NIH3T3) inactive [at 9.27 µM] | activity change, negative = cytotoxicity (C33A) 2.58% [at 6.55 µM] | activity change, negative = cytotoxicity (CASKI) -11.5% [at 6.55 µM] | activity change, negative = cytotoxicity (Es-2) 0.692% [at 6.55 µM] | activity change, negative = cytotoxicity (HeLa) 7.46% [at 6.55 µM]

O=C(O)c1ccnc2cc(C(OCCN3CCCCC3)c3ccccc3Cl)[nH]c12 (centres undefined)
inactive: Potency (C33A) | Potency (CAOV3) | Potency (CASKI) | Potency (Es-2) | Potency (HeLa)

C=C(C)[C@H]1O[C@H]2CC[C@@]3(C)[C@@](O)(CC[C@H]4[C@@H]5OC(C)(C)[C@H]6C[C@@H]7C(=C)Cc8c(Cl)cc9[nH]c(c5c9c8[C@@]76O)[C@@]43C)[C@]23O[C@@H]3[C@H]1O
inactive: Potency (C33A) | Potency (CAOV3) | Potency (CASKI) | Potency (Es-2) | Potency (HeLa)

CC(C)=C1CC[C@]23CO[C@H](C2)[C@@](O)(C(=O)O)CCC13 (some centres undefined)
inactive: Potency (C33A) | Potency (CAOV3) | Potency (CASKI) | Potency (Es-2) | Potency (HeLa)

CCOc1ccccc1-n1c(C(C)N2CCN(C(=O)COc3ccc(Cl)cc3)CC2)nc2ccccc2c1=O (centres undefined)
inactive: Potency (C33A) | Potency (CAOV3) | Potency (CASKI) | Potency (HeLa)
active: Potency (Es-2) 3980 nM

C/C=C(\C)C(=O)OC1CC2C(C)(C)OC(=O)CC(OC(C)=O)C2(C)C2CC(OC(=O)C(C)C)C3(C)C(c4ccoc4)CC4OC43C12C (centres undefined)
inactive: Potency (C33A) | Potency (CAOV3) | Potency (CASKI) | Potency (Es-2) | Potency (HeLa)

C[C@H](NC(=O)Cc1cc(F)cc(F)c1)C(=O)N[C@@H]1N=C(c2ccccc2)c2ccccc2N(C)C1=O
inactive: Potency (C33A) | Potency (CASKI) | Potency (Es-2) | Potency (HeLa)

C/C=C(\C)C(=O)OC1CC2C(CC=C3CC(OC4CC(OC)C(OC5CC(OC)C(OC6OC(C)C(OC7OC(CO)C(O)C(O)C7O)C(OC)C6O)C(C)O5)C(C)O4)CCC32C)C2(O)CCC(C(C)=O)C12C (centres undefined)
inactive: activity change, negative = cytotoxicity (C33A) 3.18% [at 11.6 µM] | activity change, negative = cytotoxicity (CAOV3) 5.78% [at 11.6 µM] | activity change, negative = cytotoxicity (CASKI) 19.1% [at 11.6 µM] | activity change, negative = cytotoxicity (Es-2) 3.55% [at 11.6 µM] | activity change, negative = cytotoxicity (HeLa) -1.26% [at 11.6 µM]
